Several values for one entry are separate records, joined by “and”; a condition that tells them apart may be missing. Equal entries are not always repeated. Activity calls are given as the source filed them.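 Rule for the calls, unless noted: active = thallium flux through the channel raised or lowered by more than 3 SD from vehicle-only wells, actives on both sides; inactive = the rest.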
How the values were obtained:
[1] = liver-stage malaria parasite growth inhibition, primary screen, cell-based, HepG2, luciferase luminescence, HepG2 viability (AID 624349; in the data active = parasite load remaining mostly below about 12%, no sharp cut-off; inactive = mostly above about 10%;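 note: 100% = mean of DMSO negative control wells on the same plate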); settings: P. berghei liver stage in HepG2, luciferase luminescence, concentration not given here; parasite load remaining: stronger effect = lower value; viability: measured here: HepG2 viability without parasites
[2] = Cy5 fluorescence interference with SSB-bound oligo, artefact control for HCV NS3 helicase inhibitor project, biochemical, NIH Clinical Collection, E. coli SSB (AID 743268; call rule not given here)
[3] = system: Hepatitis C virus NS3 helicase; test: HCV NS3 helicase inhibitors, primary screen, biochemical, fluorescence polarization, NIH Clinical Collection (AID 743270; call rule not given here); settings: NS3 helicase binding to Cy5-dT15 DNA, stronger effect = higher value, concentration not given here
[4] = target: Single-stranded DNA-binding protein (Escherichia coli (strain K12)) (UniProt P0AGE0); test: E. coli SSB displacement from DNA, counter-screen for HCV NS3 helicase inhibitor project, biochemical, fluorescence polarization, NIH Clinical Collection (AID 743271; in the data active = inhibition above about 28%); settings: stronger effect = higher value, concentration not given here
[5] = fluorescence interference in NS3h assay format, artefact control for HCV NS3 helicase inhibitor project, biochemical, NIH Clinical Collection (AID 743272; call rule not given here;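 note: HCV NS3 helicase with a Cy5 labelled single stranded DNA probe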); settings: fluorescence interference counterscreen, stronger effect = lower value
[6] = modulation of C. elegans fzo-1 (AID 1259413; call rule not given here;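 note: fzo-1 mutant C. elegans worms in liquid wells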); settings: C. elegans fzo-1 modulator screen, mean read-out; stronger effect = higher value
[7] = differential killing of epithelial or mesenchymal cells, primary screen, imaging, PC-3E GFP, TEM4-18 mCherry, co-culture (AID 1345086;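 active = compounds killing one labelled cell type while sparing the other, by normalised counts and ratio limits, not self-fluorescent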;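 for all read-outs here: cells exposed to compound for 72 h before imaging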;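 for red/green cell ratio (normalised): normalised mesenchymal count divided by normalised epithelial count so high means epithelial killing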); settings: imaging cell counts, at 1 µM; for red/green cell ratio (normalised): actives lie on both sides, counts scaled to control wells, 1 = unselective
[8] = survival rescue of mitochondrial mutant cells in low glucose, primary screen, MELAS cybrids, Rieske KO mouse fibroblasts, CellTiter-Glo (AID 1508586;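 active = mean z-score across replicates of 1.96 or higher in either the MELAS or the Rieske mutant cell line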;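 note: z relative to plate mean and SD of compound and empty wells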)
[9] = ovarian cancer cell viability with rucaparib, profiling panel, oncology-focused library, rucaparib conditional (AID 1508598;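 active = normalized viability below 100% at a tested concentration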); settings: patient-derived ovarian cancer cells, CellTiter-Glo viability, 144 h, stronger effect = lower value
[10] = system: F380Y; test: modulators of BK channel variants, profiling panel, selectivity assay, cell-based, U2OS BacMam, thallium flux, beta subunits (AID 1259406); settings: at 30 µM;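 note: initial slope of Thallos dye fluorescence rise after thallium is added; log ratio against the mean of 0.3% DMSO vehicle wells on the same plate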
[11] = system: F380Y/beta1; test: as above; settings: at 30 µM
[12] = system: F380Y/beta2Delta; test: as above; settings: at 30 µM
[13] = system: F380Y/beta4; test: as above; settings: at 30 µM
[14] = target: Calcium-activated potassium channel subunit alpha-1 (Homo sapiens) + Leucine-rich repeat-containing protein 26 (Homo sapiens) (UniProt Q12791+Q2I0M4); test: as above; settings: F380Y/Slo1WT/gamma1, at 30 µM
[15] = system: R275C; test: as above; settings: at 30 µM
[16] = system: R275C/beta1; test: as above; settings: at 30 µM
[17] = system: R275C/beta2Delta; test: as above; settings: at 30 µM
[18] = system: R275C/beta4; test: as above; settings: at 30 µM
[19] = system: R275C/Slo1WT/beta2; test: as above; settings: at 30 µM
[20] = measured here: epithelial PC-3E GFP cell survival
[21] = measured here: mesenchymal TEM4-18 mCherry cell survival
[22] = MELAS cybrid survival, CellTiter-Glo 48 h, stronger effect = higher value
[23] = Rieske KO mouse fibroblast survival, CellTiter-Glo 72 h

Calcium-activated potassium channel subunit alpha-1 (Homo sapiens) + Leucine-rich repeat-containing protein 26 (Homo sapiens), sequence (Q2I0M4 whole entry, looked up, one chain of several): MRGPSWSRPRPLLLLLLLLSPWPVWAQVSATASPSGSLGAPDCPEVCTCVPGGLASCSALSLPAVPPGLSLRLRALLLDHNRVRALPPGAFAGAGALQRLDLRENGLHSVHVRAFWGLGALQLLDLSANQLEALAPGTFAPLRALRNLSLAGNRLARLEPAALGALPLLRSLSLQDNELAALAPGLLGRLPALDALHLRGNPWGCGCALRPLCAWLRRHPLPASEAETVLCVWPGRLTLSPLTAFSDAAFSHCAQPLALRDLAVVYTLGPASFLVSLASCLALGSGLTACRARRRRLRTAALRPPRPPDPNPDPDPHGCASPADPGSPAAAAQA

O=C1CN2Cc3c(ccc(Cl)c3Cl)N=C2N1
99.2% and 69.6% and 96.5%: viability [1]
inactive: parasite load remaining [1] 45.6% and 99.2% and 57.7% | fluorescence ratio [2] 1.06 | inhibition [3] -12.3% | inhibition [4] -7.03% | fluorescence ratio [5] 1.02 | mean signal [6] 210 | red/green cell ratio (normalised) [7] 0.92 | z-score [8, 22] -0.241 and 0.475 and -0.0504 | viability ([9]; at 0.000305 µM, OCI-C5x cells, with rucaparib 10 µM, 100% = cells with rucaparib alone) 111% | viability ([9]; at 0.000305 µM, OCI-C5x cells, without rucaparib) 124% | viability ([9]; at 0.00122 µM, OCI-C5x cells, with rucaparib 10 µM, 100% = cells with rucaparib alone) 113% | viability ([9]; at 0.00122 µM, OCI-C5x cells, without rucaparib) 126% | viability ([9]; at 0.00122 µM, OCI-P5x cells, with rucaparib 20 µM, 100% = cells with rucaparib alone) 100% | viability ([9]; at 0.00122 µM, OCI-P5x cells, without rucaparib) 107% | viability ([9]; at 0.00488 µM, OCI-C5x cells, with rucaparib 10 µM, 100% = cells with rucaparib alone) 115% | viability ([9]; at 0.00488 µM, OCI-C5x cells, without rucaparib) 121% | viability ([9]; at 0.00488 µM, OCI-P5x cells, with rucaparib 20 µM, 100% = cells with rucaparib alone) 106% | viability ([9]; at 0.00488 µM, OCI-P5x cells, without rucaparib) 105% | viability ([9]; at 0.0195 µM, OCI-C5x cells, with rucaparib 10 µM, 100% = cells with rucaparib alone) 111% | viability ([9]; at 0.0195 µM, OCI-C5x cells, without rucaparib) 115% | viability ([9]; at 0.0195 µM, OCI-P5x cells, without rucaparib) 103% | viability ([9]; at 0.0781 µM, OCI-C5x cells, with rucaparib 10 µM, 100% = cells with rucaparib alone) 109% | viability ([9]; at 0.0781 µM, OCI-C5x cells, without rucaparib) 107% | viability ([9]; at 0.0781 µM, OCI-P5x cells, without rucaparib) 101% | viability ([9]; at 0.313 µM, OCI-C5x cells, with rucaparib 10 µM, 100% = cells with rucaparib alone) 125% | viability ([9]; at 0.313 µM, OCI-C5x cells, without rucaparib) 118% | viability ([9]; at 1.25 µM, OCI-C5x cells, with rucaparib 10 µM, 100% = cells with rucaparib alone) 123% | viability ([9]; at 1.25 µM, OCI-C5x cells, without rucaparib) 107% | viability ([9]; at 5 µM, OCI-C5x cells, with rucaparib 10 µM, 100% = cells with rucaparib alone) 122% | viability ([9]; at 5 µM, OCI-C5x cells, without rucaparib) 116% | log fold change Tl+ flux [10] -0.00116 | log fold change Tl+ flux [11] 0.0415 | log fold change Tl+ flux [12] 0.0342 | log fold change Tl+ flux [13] 0.00749 | log fold change Tl+ flux [14] -0.00535 | log fold change Tl+ flux [15] -0.0701 | log fold change Tl+ flux [16] -0.00554 | log fold change Tl+ flux [17] -0.00347 | log fold change Tl+ flux [18] -0.00682 | log fold change Tl+ flux [19] -0.00842
active: viability ([9]; at 0.000305 µM, OCI-P5x cells, with rucaparib 20 µM, 100% = cells with rucaparib alone) 98.8% | viability ([9]; at 0.000305 µM, OCI-P5x cells, without rucaparib) 72% | viability ([9]; at 0.0195 µM, OCI-P5x cells, with rucaparib 20 µM, 100% = cells with rucaparib alone) 99.6% | viability ([9]; at 0.0781 µM, OCI-P5x cells, with rucaparib 20 µM, 100% = cells with rucaparib alone) 94% | viability ([9]; at 0.313 µM, OCI-P5x cells, with rucaparib 20 µM, 100% = cells with rucaparib alone) 90.5% | viability ([9]; at 0.313 µM, OCI-P5x cells, without rucaparib) 92.4% | viability ([9]; at 1.25 µM, OCI-P5x cells, with rucaparib 20 µM, 100% = cells with rucaparib alone) 88.3% | viability ([9]; at 1.25 µM, OCI-P5x cells, without rucaparib) 92.2% | viability ([9]; at 5 µM, OCI-P5x cells, with rucaparib 20 µM, 100% = cells with rucaparib alone) 83.7% | viability ([9]; at 5 µM, OCI-P5x cells, without rucaparib) 85.5%
0.79: normalised cell number [7, 21]
-0.321 and 0.64 and -0.821: z-score [8, 23]
0.86: normalised cell number [7, 20]

Cc1ccc(S(=O)(=O)NC(=O)NCc2csc3ccc(Cl)cc23)cc1
active: log fold change Tl+ flux [10] 0.252 | log fold change Tl+ flux [11] 0.65 | log fold change Tl+ flux [12] 0.241 | log fold change Tl+ flux [13] 0.366 | log fold change Tl+ flux [14] 0.14 | log fold change Tl+ flux [16] 0.48 | log fold change Tl+ flux [17] 0.193 | log fold change Tl+ flux [18] 0.329 | log fold change Tl+ flux [19] 0.116
inactive: log fold change Tl+ flux [15] 0.0453

COc1nc(C)nc(Cl)c1NC1=NCCN1
72.6% and 70.2%: viability [1]
inactive: parasite load remaining [1] 85.8% and 79.7% | fluorescence ratio [2] 1.09 | inhibition [3] 4.36% | inhibition [4] 5.29% | fluorescence ratio [5] 1.07 | mean signal [6] 246 | z-score [8, 22] -0.211 and 0.715 | log fold change Tl+ flux [10] -0.00461 | log fold change Tl+ flux [11] -0.0516 | log fold change Tl+ flux [12] -0.0248 | log fold change Tl+ flux [13] -0.00507 | log fold change Tl+ flux [14] -0.00669 | log fold change Tl+ flux [15] -0.0325 | log fold change Tl+ flux [16] -0.0423 | log fold change Tl+ flux [17] -0.005 | log fold change Tl+ flux [18] -0.00418 | log fold change Tl+ flux [19] -0.0114
0.176 and 0.122: z-score [8, 23]

CC(C)NCC(O)c1ccc(NS(C)(=O)=O)cc1 (stereo unspecified)
1.21: normalised cell number [7, 20]
0.97: normalised cell number [7, 21]
inactive: fluorescence ratio [2] 1.06 | inhibition [3] 1.19% | inhibition [4] -3.95% | fluorescence ratio [5] 0.98 | mean signal [6] 233 | red/green cell ratio (normalised) [7] 0.8 | z-score [8, 22] -0.308 and -0.43 and 0.386 | log fold change Tl+ flux [10] 0.0283 | log fold change Tl+ flux [11] -0.0363 | log fold change Tl+ flux [12] 0.0277 | log fold change Tl+ flux [13] 0.0134 | log fold change Tl+ flux [14] -0.004 | log fold change Tl+ flux [15] -0.065 | log fold change Tl+ flux [16] -0.000905 | log fold change Tl+ flux [17] -0.0581 | log fold change Tl+ flux [18] 0.0206 | log fold change Tl+ flux [19] 0.0082
0.759 and -0.504 and 0.277: z-score [8, 23]

CCOC(=O)c1ccc(OC(=O)CCCCCN=C(N)N)cc1
inactive: parasite load remaining [1] 117% and 36.3% | fluorescence ratio [2] 1.04 | inhibition [3] 0.4% | inhibition [4] -1.64% | fluorescence ratio [5] 0.95 | mean signal [6] 243 | z-score [8, 22] -0.35 and 0.272 | log fold change Tl+ flux [10] -0.0684 | log fold change Tl+ flux [11] -0.00638 | log fold change Tl+ flux [12] -0.0274 | log fold change Tl+ flux [13] -0.0274 | log fold change Tl+ flux [14] 0.00659 | log fold change Tl+ flux [15] -0.063 | log fold change Tl+ flux [16] -0.0293 | log fold change Tl+ flux [17] -0.0476 | log fold change Tl+ flux [18] -0.00905 | log fold change Tl+ flux [19] -0.0477
77.4% and 88.1%: viability [1]
0.185 and -0.0147: z-score [8, 23]

CC(C)C[C@H](NC(=O)[C@@H](O)[C@H](N)Cc1ccccc1)C(=O)O
136%: viability [1]
0.817: z-score [8, 23]
inactive: parasite load remaining [1] 23.8% | fluorescence ratio [2] 0.92 | inhibition [3] 0.66% | inhibition [4] 9.06% | fluorescence ratio [5] 0.88 | mean signal [6] 255 | z-score [8, 22] -0.957 | log fold change Tl+ flux [10] -0.0323 | log fold change Tl+ flux [11] -0.0233 | log fold change Tl+ flux [12] 0.0093 | log fold change Tl+ flux [13] -0.0304 | log fold change Tl+ flux [14] -0.0684 | log fold change Tl+ flux [15] -0.0391 | log fold change Tl+ flux [16] 0.000543 | log fold change Tl+ flux [17] -0.0202 | log fold change Tl+ flux [18] 0.00103 | log fold change Tl+ flux [19] -0.0673

— PubChem BioAssay
